# High-throughput results deposited in PubChem by several laboratories.
# Most compounds without a hit are left out; they make up all but 1.2% or so of the library.
# PLC-gamma1 inh: inhibitors of human phospholipase C gamma1; P19174; 0.84% of 370,000 active; inhibition, % at 12.2 µM; AID 720700; purified PLC-gamma1, fluorogenic substrate, fluorescence; in the data active = inhibition above about 9.5%
# NPR2 activator: GC-B (human) receptor activation. activation, % at 10 µM. HEK293-GC-B cells, CNP EC30, cGMP TR-FRET; 0% at EC30 CNP, 100% saturating CNP. P20594. 0.11% of 370,000 active;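 active = activation at 10 µM reaching about 35% in either raw or pattern-adjusted values, limit read from the data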
# PLC-beta3 inh: PLC-beta3 (human) inhibition, primary screen | Q01970 | Purified PLC-beta3, fluorogenic substrate, fluorescence | inhibition, % at 12.2 µM | 0.18% of 370,000 active | AID 720704; in the data active = inhibition above about 11%;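 also: 0% = median of compound wells on plate and 100% = full blocker control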
# GC-A act: GC-A (human) enzyme activation; 0.14% of 370,000 active; HEK293 GC-A cells, cGMP TR-FRET, EC30 ANP; 0% at EC30 ANP, 100% saturating ANP; P16066; activation, % at 10 µM; in the data active = activation above about 40%
# Active calls of the source: *; i = inactive; x = no result shown.
SMILES,PLC-gamma1 inh,NPR2 activator,PLC-beta3 inh,GC-A act
COc1ccc(-n2nc(C#N)c(Cl)cc2=O)cc1,-82,1,-112,47*
O=[N+]([O-])c1cc(S(=O)(=O)N2CCCCCC2)ccc1F,0,48*,8,8
Cc1cccc(-c2nc(C#N)c(NCC3CCCO3)o2)c1 (stereo not drawn),-107,5,-106,-8
Cc1ccc(NC2=NC(c3ccccc3)n3c(nc(C)cc3=O)N2)c(C)c1 (stereo not drawn),4,38*,5,29
CCc1ccc(C(=O)Cn2ncc(Cl)c(Cl)c2=O)cc1,-1,26,0,60*
O=C(CCN1CCC(c2ccccc2)C1)c1ccccc1 (stereo not drawn),x,-2,x,59*
COc1ccc(Oc2c(-c3ccc(O)cc3O)n[nH]c2C)cc1,0,1,-5,44*
CCCc1ccc(Oc2cn[nH]c2-c2ccc(O)c(C)c2O)cc1,1,4,-5,47*
O=C(CCN1CCN(c2ccccc2)CC1)c1ccc(Br)cc1,3,0,-3,40*
COc1ccc(CNC(=O)CS(=O)(=O)Cc2nc(-c3ccc(OC)cc3)oc2C)cc1,-1,-2,-5,-4
COc1cccc(N2CCN(S(=O)(=O)c3cn(C)cn3)CC2)c1,-1,3,-8,3
O=C(NCCc1ccccc1)c1cc2sccc2n1Cc1ccccc1,10*,-26,4,-19
Cc1ccsc1C(=O)NCC(=O)OCc1ccccc1,-5,0,-6,-1
N#CCCn1cc(/C=N/NC(N)=S)c(-c2ccc(Br)cc2)n1,1,55*,-31,-8
Cc1ccc(Nc2c(-c3ccco3)nc3nc(C)cc(C)n23)cc1,-278,13,-329,68*
CCNc1nc2c(c(=O)[nH]c(=O)n2C)n1CC(C)C,1,5,3,0
Cc1[nH]c2ccccc2c1C(=O)C(=O)N1CCN(c2cccc(Cl)c2)CC1,13*,-7,-1,-12
COC(=O)c1[nH]c2c(c1C)C(=O)CC(c1cc(OC)c(OC)c(OC)c1)C2 (stereo not drawn),0,8,-2,1
Cc1ccc(C(=O)Nc2ccc(N3CCOCC3)cc2)cc1S(=O)(=O)N1CCCCC1,-6,0,-7,-1
CC(C)c1ccc(S(=O)(=O)N2CCN(CC(=O)Nc3ccc4c(c3)OCO4)CC2)cc1,0,-2,0,-6
CCOC(=O)c1nc(C)n(-c2cc(Cl)ccc2Cl)n1,-4,-2,-2,3
Cc1ccc(NC(=O)CSc2n[nH]c(-c3ccco3)n2)cc1,1,2,3,-1
O=C(N/N=C/c1cccs1)c1[nH]ncc1Br,12*,-1,3,-2
O=C(COC(=O)C12CC3CC(CC(O)(C3)C1)C2)Nc1ccc(Br)cc1F,-1,-1,-3,1
CCOc1ccc(CCNC(=O)CS(=O)Cc2nc(-c3ccccc3Cl)oc2C)cc1OCC (stereo not drawn),2,-3,-5,-3
SMILES,PLC-gamma1 inh,NPR2 activator,PLC-beta3 inh,GC-A act
CC(=O)Nc1ccc(S(=O)(=O)N2CCN(C(=O)C(=O)c3cccc(C(F)(F)F)c3)CC2)cc1,2,2,-2,-1
CC(=O)Nc1ccc(CNc2nc(NCC3CC3)nc3ccsc23)cc1,5,-4,4,6
COc1ccc(COc2cc(-c3cccc(OC)c3)nc3ccc(N)cc23)cc1,i,53*,i,56*
CCOC(=O)C1(C(=O)OCC)Cc2c([nH]c3ccccc23)[C@]2(N1)C(=O)N(C)c1ccc(Br)cc12,10*,-19,-4,-20
O=C(COc1ccccc1Br)N1CCN(C(=O)c2cccs2)CC1,14*,-4,-4,-4
C=CCn1c(SCC(=O)NCCc2ccccc2)nnc1C1CC1,0,3,2,2
CCOc1ccc(N(CC)S(=O)(=O)c2c(C)[nH]c(=O)[nH]c2=O)cc1,3,2,-1,3
COc1ccc(CNC(=O)CCS(=O)(=O)c2cccc3nonc23)cc1,-2,-6,0,-1
c1ccc(SCCN2CCN(c3ccccc3)CC2)cc1,10*,0,-4,1
COc1ccccc1NC(C)=O,1,1,5,3
COc1ccc(OC)c(NC(=O)c2cc3oc4ccccc4c3cc2O)c1,-57,-2,-75,7
Cc1ccc(S(=O)(=O)c2ccc(Cl)cc2)cc1S(=O)(=O)N1CCN(C)CC1,1,-7,0,-1
Cc1cc(NC(C)c2ccccc2)n2ncc(-c3ccccc3)c2n1 (stereo not drawn),-335,-6,-430,50*
